D2 antagonist – antagonizes the human D2 dopamine receptor | HEK293 TREx D2 cells, calcium flux, dopamine EC80 | AID 485344 | inhibition, % at 10 µM | P14416 | 340,000 compounds, 2% hits; in the data active = inhibition above about 30%; inactive = below that, where a call was filed; also: 0% is about no effect
Target sequence (P14416 whole entry, looked up): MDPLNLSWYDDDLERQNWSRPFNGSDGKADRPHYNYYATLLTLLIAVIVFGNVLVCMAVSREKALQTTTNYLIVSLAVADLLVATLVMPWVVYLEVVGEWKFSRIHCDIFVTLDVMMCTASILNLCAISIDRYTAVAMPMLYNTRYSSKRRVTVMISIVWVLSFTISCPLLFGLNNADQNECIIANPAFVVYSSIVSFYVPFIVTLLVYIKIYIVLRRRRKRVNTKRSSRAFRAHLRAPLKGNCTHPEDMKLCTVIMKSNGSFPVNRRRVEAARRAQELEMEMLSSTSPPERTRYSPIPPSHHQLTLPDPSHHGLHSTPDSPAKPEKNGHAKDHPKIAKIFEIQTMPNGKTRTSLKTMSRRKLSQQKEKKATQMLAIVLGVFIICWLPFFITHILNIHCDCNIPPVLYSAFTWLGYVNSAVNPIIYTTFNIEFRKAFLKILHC
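Read-out: kinetic calcium fluorescence (1 cycle/s) in inducible HEK293 T-REx D2 cells after an EC80 dopamine addition that followed 180 s compound preincubation. Loss of the dopamine response indicates antagonism.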
D2 ag-1 – activates the human D2 dopamine receptor | 360,000 compounds, 0.084% hits | DiscoveRx PathHunter D2 beta-arrestin, luminescence, 90 min; 100% = 57 uM dopamine signal | activation, % (concentration not given with the values); in the data active = activation above about 40%
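Agonist mode: compounds alone added to overnight-plated D2 PathHunter cells for 90 min at 37 C, with 57 uM final dopamine (EC100) defining full response. Beta-arrestin recruitment detected by chemiluminescent reagent, read after 1 h at ambient temperature.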
D2 PAM-1 – D2 dopamine receptor (human) potentiation. P14416. HEK293 T-REx D2, calcium flux, EC20 dopamine potentiation. potentiation, % at 10 µM. 340,000 compounds, 0.34% hits;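 active = potentiation over 3 SD above the plate norm, cut at about 30% in these data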; also: 0% is about no effect
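Cells plated with tetracycline inducer and held overnight at 30 C; calcium dye loaded 30–90 min at room temperature; baseline taken, compound added and read 180 s; EC20 dopamine then added and read 180 s.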
D2 PAM-2 – positive allosteric modulators of human D2 dopamine receptor. P14416. DiscoveRx D2 beta-arrestin cells, luminescence, 90 min; 100% = 57 uM dopamine signal. potentiation, % (concentration not given with the values). 360,000 compounds, 0.23% hits; in the data active = potentiation above about 50%
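D2 cells co-treated with compound plus 50 nM dopamine (EC20) for 90 min at 37 deg C to detect potentiation. Beta-arrestin recruitment was read as enzyme-fragment luminescence after 1 h at ambient temperature. Full response was set by 57 uM dopamine.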
D2 ag-2 – activates the human D2 dopamine receptor; HEK293 T-REx D2 cells, calcium flux agonist mode; P14416; activation, % at 2 µM; 340,000 compounds, 0.53% hits; AID 485358;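 active = activation over 3 SD above normal in the single-dose calcium agonist read, cut at about 30% in these data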; also: 0% is about no effect
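Agonism is scored from calcium flux in a force-coupled, inducible HEK293 cell line expressing D2, read kinetically for 180 s after compound addition against dopamine controls.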
LDHA block – blocks human lactate dehydrogenase A; purified LDHA, NADH/diaphorase-resazurin fluorescence; hits give low values; activity change, % (values are at about 110 or 230 µM); 480,000 compounds, 0.15% hits; in the data active = activity change below about -30%;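 also: plate controls were DMSO wells for no effect and wells without enzyme for full effect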
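Resorufin fluorescence (ex540/em590), read at 0 and 20 min after diaphorase/resazurin addition, reports the NADH left after a 5 min room-temperature reaction of 2 nM human LDH5 with 0.06 mM NADH and 0.2 mM pyruvate.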
An asterisk follows results filed as active; ? = inconclusive; / = no result given; ! = a repeat was not active. An excerpt weighted towards active compounds, which were near 2.1% of everything screened.

SMILES	D2 antagonist	D2 ag-1	D2 PAM-1	D2 PAM-2	D2 ag-2	LDHA block
CCN(CC)CCCCN1c2ccccc2Sc2ccccc21	47*	-5	-20	-20	0	-4
CCc1cc(OCCN(C)C)ccc1Cl	16	-14	-20	-16	1	-35*
CN(C)S(=O)(=O)N1CCc2ccc(NC(=O)C3CCCO3)cc2C1 (stereo not given)	31*	-1	0	-5	1	2
COc1ccc2nc(C(=O)NC(C3CC3)C3CC3)ccc2c1	/	/	/	/	/	5
CSc1ncccc1C(=O)N(Cc1nnc(-c2ccccc2Cl)o1)C(C)C	/	/	/	/	/	-7
O=[N+]([O-])c1ccc(/C=N/n2cnc3ccccc32)s1	-12	?	8	64*	1	-6
CCc1ccc(-c2cc(C)no2)cc1S(=O)(=O)N1CCN(c2ccc(OC)cc2)CC1	5	0	2	-3	1	0
Cc1cc(O)c2c(c1)C(=O)[C@@]13Oc4c5c(c(O)c6c(O)cc(C)cc46)C(=O)C[C@H](O)[C@H]5[C@@H]1[C@@H](O)CC(=O)C3=C2O	/	11	/	66*	/	13
COc1ccc(CN2CCC(CO)(Cc3ccccc3)CC2)cc1Cn1cccn1	37*	-6	-18	-5	-1	-6
COc1cccc(-c2nnc(SCC(=O)NC3CCS(=O)(=O)C3)n2C)c1 (stereo not given)	39*	2	-4	-14	1	-5
OCC1CCCCN1CC(O)COC(c1ccc(F)cc1)c1ccc(F)cc1 (stereo not given)	31*	-2	-5	-4	0	-17
COc1cc(-c2nnc3sc(C4CCCCC4)nn23)cc(OC)c1OC	-1	-2	69*	-35	0	3
Cc1oncc1C(=O)Nc1ccc2ccccc2c1	-7	-3	8	1	0	-1
O=C(Nc1cccc(S(=O)(=O)NC2=NCCCCC2)c1)c1cc(-c2ccco2)nc2ccccc12	0	2	8	5	0	-4
O=C(CSc1nc2[nH]c(=O)cc(O)c2s1)NCCc1ccccc1	0	2	17	-14	0	2
CC1CCN(CCc2nc3cc(NC(=O)Nc4ccccc4)ccc3n2C)CC1	-38	2	-14	-12	1	-2
CCOC(=O)c1ccc(NC(=O)N2CCN(C3CCCCC3)CC2)cc1	34*	-1	-3	-15	-1	-1
Cc1nc2c(cc(OCC(O)COc3ccc(C#N)cc3)c3ccsc32)s1 (stereo not given)	/	/	/	/	/	79
O=C(c1cc(=O)c2cc(Cl)ccc2o1)N(Cc1ccccc1)c1ccccn1	/	/	/	/	/	-2
COc1ccc(CCN=CC2=C(O)CC(C)(C)CC2=O)cc1	31*	-2	3	9	0	-6
CCOC(=O)c1c(NC(C)=O)sc2c1CCN(Cc1ccccc1)C2	-2	-3	-19	-8	25	1
COC(=O)c1c(NC(=O)C(=O)NCCCN2CCOCC2)sc2c1CC(C)(C)OC2	5	4	7	-1	0	-4
Cc1ccc(-n2cccc2C=O)c(C)c1	/	/	/	/	/	-2
CC(C)=CC(=O)Nc1ccc(Br)c(C)c1	/	/	/	/	/	1
O=C(c1ccc(Br)c([N+](=O)[O-])c1)N1CCN(Cc2ccccc2)CC1	-5	0	4	-5	1	1
SMILES	D2 antagonist	D2 ag-1	D2 PAM-1	D2 PAM-2	D2 ag-2	LDHA block
COc1ccccc1-c1cc(C(=O)N/N=C/c2ccoc2)c2ccccc2n1	79*	-3	-21	-15	-1	1
Cc1c(C)n(C(=O)CN2CCC(C(N)=O)CC2)c2ccccc12	36*	-2	-6	-8	0	0
CCOC(=O)N1CCN(CC(O)COc2ccccc2C(C)C)CC1 (stereo not given)	6	3	-16	-12	0	-9
COc1ccc(NC(=O)CCS(=O)(=O)c2nc(-c3ccc4c(c3)OCO4)cc(C(F)(F)F)n2)cc1	/	/	6	/	1	4
CCCN1C(=O)C2(C(=C(O)c3ccc(OCC)cc3)C(=O)C(=O)N2CCOC)c2ccccc21 (stereo not given)	/	/	/	/	/	13
NC(=O)c1c(NC(=O)CSc2ccccn2)sc2c1CCCC2	/	/	/	/	/	11
CON/C=C(\C=Nc1ccccc1)c1ncc(C(F)(F)F)cc1Cl	-4	-1	34*	-8	1	-11
CC(C)c1ccc(/C=C(/C#N)C(=O)Nc2cccc3ncccc23)cc1	/	/	/	/	/	-15
Cc1ccc(NC(=O)N2CCCC2C(=O)NCC2CCCCC2)cc1 (stereo not given)	35*	-1	-5	-6	0	-3
N/C(=N\OC(=O)c1ccccc1Cl)c1cccc([N+](=O)[O-])c1	-6	60*	-6	25	0	-5
CC(=O)Nc1ccc(C2=NNC(=Nc3ccc(S(=O)(=O)N4CCOCC4)cc3)SC2)cc1	43*	7	-6	-6	-1	-17
COC(=O)c1ccc(CNC(=O)C(C)N=C2NS(=O)(=O)c3ccccc32)cc1 (stereo not given)	44*	-3	-21	-38	0	0
CCc1ccc(OCc2nn3c(=O)c4ccccc4nc3s2)cc1	/	/	/	/	/	-1
COC(=O)[C@H](CC(C)C)NS(=O)(=O)c1ccccc1	17	-2	3	-9	-2	-3
OC(COc1ccc(F)cc1)CN1CCN(c2ccccc2F)CC1 (stereo not given)	87*	-7	1	-21	-1	-8
O=[N+]([O-])c1cc2c(cc1CN1CCN(CCOCCO)CC1)OCO2	10	0	-2	-39	1	12
COCCNC(=O)/C(C#N)=C/c1ccc(N2CCOCC2)o1	-12	-3	0	-25	13	-4
Cc1oc(-c2ccccc2)nc1CC(=O)Nc1ccc(F)cc1F	/	/	/	/	/	9
O=C(NC1CCCCC1)[C@H](O)[C@@H](O)C(=O)NC1CCCCC1	49*	-1	-6	-1	0	-1
O=C(ONC1=NCCCCC1)c1c(F)cccc1F	13	?	1	65*	0	-5
CN(CC(O)CN1CCOCC1)S(=O)(=O)O (stereo not given)	34*!	-2	4	-5	1	1
N#C/C(=C\c1ccc(-c2ccc(Br)cc2)o1)C(=O)c1ccccc1	/	/	/	/	/	7
O=C1N(Cc2ccccc2F)c2ccccc2C12OCCCO2	-4	-3	40*	-12	0	-7
O=C(Cc1cccs1)NCc1ccncc1	58*	-5	3	1	-1	-3
CCCCOC(=O)/C(C#N)=C/c1c[nH]c2ccccc12	/	/	/	/	/	2
COc1ccc(C2=CC(=O)C[C@H](c3ccc(OC)cc3)C2)cc1	/	-2	0	-8	/	-2
CCc1ccc(NC(=O)N2CCN(c3nnc(C)c4c(C)n(-c5ccc(C)cc5)nc34)CC2)cc1	/	/	/	/	/	-2

Screening results deposited in PubChem BioAssay by National Center for Advancing Translational Sciences (NCATS).
